Bioassay records from PubChem BioAssay.
Gal4-VP16 FLuc = Gal4-VP16 reporter inhibition counter-screen. Drosophila S2 Gal4-VP16 UAS-luciferase, luminescence, 20 h. Potency, µM (top dose mostly 53.6 µM), inactives show top-dose activity, negative = inhibition, most hits filed as inhibitors. 310,000 compounds, 3.5% hits;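 further: Gal4-VP16 expression switched on by copper sulfate through the metallothionein promoter; potency means the concentration at half of the fitted maximal effect; on the % scale 0 is the no-effect control and ±100 the full control effect; nearly all actives have a fitted effect of over 50% in size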
RORg inh = inhibitors of mouse ROR gamma transcriptional activity; 310,000 compounds, 5.4% hits; Potency, µM (titrated, usually from 53.6 µM), inactives show at the highest dose activity change, negative = inhibition, usual class: inhibitors; Drosophila S2 Gal4-RORgamma UAS-luciferase reporter, 20 h; P51450; AID 2551; further: potency means the concentration at half of the fitted maximal effect; on the % scale 0 is the no-effect control and ±100 the full control effect; nearly all actives have a fitted effect of over 60% in size
Target sequence (P51450 whole entry, looked up, the tested form may be a part): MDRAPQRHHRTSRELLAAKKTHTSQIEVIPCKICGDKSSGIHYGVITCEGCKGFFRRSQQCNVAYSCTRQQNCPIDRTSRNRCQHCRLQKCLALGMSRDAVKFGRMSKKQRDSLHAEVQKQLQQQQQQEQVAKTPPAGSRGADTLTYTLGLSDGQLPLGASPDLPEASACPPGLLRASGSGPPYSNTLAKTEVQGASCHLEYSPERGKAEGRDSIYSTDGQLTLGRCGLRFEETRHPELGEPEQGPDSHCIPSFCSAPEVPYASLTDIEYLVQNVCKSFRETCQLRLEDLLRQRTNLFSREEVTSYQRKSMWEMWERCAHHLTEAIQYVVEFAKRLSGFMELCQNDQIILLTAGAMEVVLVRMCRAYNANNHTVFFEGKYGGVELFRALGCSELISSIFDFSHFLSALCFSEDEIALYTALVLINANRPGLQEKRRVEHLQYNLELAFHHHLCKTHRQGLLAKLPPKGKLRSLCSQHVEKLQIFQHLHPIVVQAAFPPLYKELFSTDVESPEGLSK
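Using a luciferase readout, inhibitors were identified by reduced reporter activity in Drosophila cells coexpressing a copper-inducible Gal4–ROR gamma fusion and UAS-driven Photinus luciferase, incubated 20 hr after 700 uM copper sulfate.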
IL1B secr inh = inflammasome signaling inhibition, IL-1 beta readout; 360,000 compounds, 4.7% hits; activity change, % at 57.5 µM; AID 743279; THP-1 LPS/ATP IL-1B secretion, AlphaLISA, 16 h; active compounds read low; in the data active means activity change below about -50%; inconclusive means mostly about -30% to -49%; further: on the % scale 0 is the no-effect control and ±100 the full control effect
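Secreted IL-1B measured by AlphaLISA bead assay after 16 h compound exposure of THP-1 cells; compounds (final up to 57.5 uM) added 1 h before LPS (250 ng/mL) and ATP (1.25 mM) stimulation; lower signal means less secretion.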
SW480 rerep = inducers of DNA re-replication in SW480 colon cancer cells; SW480 DNA re-replication, Hoechst DNA content imaging, 48 h; Potency, µM (titrated, usually from 46.1 µM), inactives show top-dose re-replication activation, hits mostly activators; 340,000 compounds, 1.8% hits; AID 624297; further: potency means the concentration at half of the fitted maximal effect; % of control where 0% means no effect; nearly all actives have a fitted effect of over 55% in size
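DNA re-replication was detected as more nuclei of elevated Hoechst intensity after 48 hr exposure to compound (23 nL pinned per well of 250 cells).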
MCF10A rereplic = inducers of DNA re-replication in MCF 10A breast cells | 350,000 compounds, 2.9% hits | Potency, µM (titrated, usually from 46.1 µM), inactives show at the highest dose activity, positive = re-replication, most hits filed as activators | MCF 10A DNA re-replication, Hoechst nuclear intensity, 48 h; further: potency means the concentration at half of the fitted maximal effect; % of control where 0% means no effect; nearly all actives have a fitted effect of over 50% in size
An asterisk follows results filed as active; ? = inconclusive; . = no result shown; [ ] = remark or other dose. Only some compounds are listed: those with a hit (about 11% of all), similar ones and a draw of the others. Unless noted, the call rests on the fitted dose curve; in most records, active means well fitted curve in the direction sought with a large enough effect; inconclusive means small, poorly fitted or top-dose-only effect, or another doubt; inactive means no such curve, though single readings can be large; an effect the other way counts as inactive or inconclusive.

SMILES	Gal4-VP16 FLuc	RORg inh	IL1B secr inh	SW480 rerep	MCF10A rereplic
CCCCCC(=O)Nc1ccc(N2CCN(CC)CC2)c(Cl)c1	?	44%	-7	5%	?
CCOC(=O)C1CCN(CC(=O)Nc2c(C(=O)OC)[nH]c3ccc(Cl)cc23)CC1	10µM*	?	7	0%	?
CNC(=S)NNC(=O)COc1ccccc1C	10µM*	7.1µM*	?	?	-15%
O=S(=O)(c1ccc(F)cc1)c1nc(-c2ccco2)oc1Nc1ccc(F)cc1	-4%	?	?	-6%	?
COc1c(Cl)cccc1-c1cn2ccccc2n1	?	11µM*	15	-40%	-4%
COc1c(C)cc(C(O)c2ncc(-c3ccccc3)[nH]2)cc1C (configuration not stated)	.	.	-60*	.	.
Cc1ccc(/C=C2/SC(=S)N(CCC(=O)N3CCN(c4ccccc4)CC3)C2=O)cc1	-16%	?	.	.	.
Cc1nc(C(=O)Nc2ccccc2)sc1C1(C)CC(c2cccnc2)=NO1 (configuration not stated)	-1%	45%	26	1%	-1%
O=C(Nc1scc(-c2ccccc2)c1C(=O)O)c1ccccc1Cl	-9%	1%	-21	-53%	?
COc1ccc(/C=C2\SC(=N)N(c3nccs3)C2=O)cc1OC	?	0.13µM*	-1	12µM*	10µM*
COc1cc(C=C(C(C)=O)C(C)=O)ccc1O	4%	-39%	-67*	0%	?
CCCCC(=O)NC(=S)Nc1ccccc1N1CCCCC1	8.9µM*	4.5µM*	11	?	?
CCN(CC)C(=O)[C@H]1CC(CC(=O)NC/C=C(\C)CCC=C(C)C)C(=O)N2CCc3c([nH]c4ccc(OC)cc34)[C@]12C (some centres not stated)	.	.	-78*	?	?
Cn1cc(-c2nnc(-c3ccccc3)o2)c2ccccc21	?	1.4µM*	0	-4%	-1%
COc1ccc(C(=O)N[C@H](C(=O)NCCc2ccc3c(c2)OCCO3)C(C)C)cc1	.	.	-28	1%	10%
COc1ccc(N2CC(C(=O)N/N=C/c3ccc(C)cc3)CC2=O)cc1 (configuration not stated)	0%	-2%	57	5.2µM*	2.3µM*
O=c1[nH]c(Nc2nc3ccccc3o2)nc2c1CCCC2	10µM*	4µM*	-101*	3%	-30%
O=C(N/N=C/c1ccccc1)c1[nH]c2ccc(Br)cc2c1-c1ccccc1	?	?	25	?	?
COC(=O)NC1CC2C=CC1C1C=CC21 (configuration not stated)	.	.	1	.	.
COc1ccccc1Nc1nc(C)nc2c1oc1ccccc12	8%	-33%	6	12%	18µM*
CCOc1ccc2nc(NC(=O)c3cnc(C)cn3)sc2c1	5.6µM*	1.8µM*	-10	-7%	?
COc1ccccc1CNc1nc(NCc2ccccc2OC)c2sccc2n1	.	.	-52*	.	.
O=C(CSc1nnc2scc(-c3ccccc3)n12)N1CCN(Cc2ccccc2)CC1	-8%	8.9µM*	?	-2%	3%
NC(=O)Cn1cnc2c(nnn2-c2ccc(F)cc2)c1=O	-7%	16%	-13	0%	-1%
O=C(CSc1n[nH]c(-c2ccccn2)n1)Nc1ccccc1	?	?	178	?	6%
SMILES	Gal4-VP16 FLuc	RORg inh	IL1B secr inh	SW480 rerep	MCF10A rereplic
NS(=O)(=O)c1ccc(NC(=S)Nc2nn(Cc3ccc(Cl)cc3Cl)cc2Cl)cc1	6.3µM*	6.3µM*	-18	?	6%
COC(=O)c1sc(-c2ccc(C(C)(C)C)cc2)cc1NC(=O)COCC(=O)O	-15%	?	.	-4%	21µM*
CC(OC(=O)[C@@H](NS(=O)(=O)c1ccccc1)C(C)C)C(=O)c1c(N)n(C)c(=O)n(C)c1=O (some centres not stated)	.	.	17	.	.
COc1ccccc1CNc1nc(NCc2ccc3occc3c2)c2sccc2n1	.	.	-100*	.	.
Oc1cccc(-c2nc3c4c(ncn3n2)-c2ccccc2CC42CCCC2)c1	25µM*	?	?	-4%	2.1µM*
CCc1ccc(NC(=O)c2cnn(-c3ccccc3)c2C)cc1	?	-22%	?	1%	-11%
COc1ccc2c(c1)c(CC(=O)Nc1cc(C)ccc1C)c(C)n2C(=O)c1ccc(Cl)cc1	-17%	14%	-6	1%	7%
O=C1CC2(CCN(C(=O)c3c(F)cccc3F)CC2)Oc2ccccc21	.	.	-8	-3%	-6%
CC(C)(C)c1ccc(CN2N=C(/C=C/c3ccccc3)CCC2=O)cc1	18%	28%	-5	?	21µM*
COc1ccc(/C=C/c2cc(-c3ccc(C)cc3)o[n+]2C)cc1	13µM*	?	-120*	?	?
COc1ccccc1N1CCN(c2ncnc3n[nH]c(Br)c23)CC1	.	.	16	.	.
C=CCn1c(O)c(N=NC(=S)Nc2ccccc2F)c2cc(S(=O)(=O)N3CCOCC3)ccc21	2µM*	0.45µM*	2	13%	8%
COCCN(C(=O)c1ccc2c(c1)C(=O)N(c1ccccc1Cl)C2=O)c1c(N)n(CC(C)C)c(=O)[nH]c1=O	.	.	8	-27%	2%
NS(=O)(=O)c1ccc(CCNC(=O)c2ccc[nH]c2=S)cc1	11µM*	?	36	-6%	-15%
CCCN1CCC(=O)N(C(CSc2ccc(Br)cc2)CC(C)C)CC1 (configuration not stated)	-8%	-2%	.	.	.
Cc1ccc(NC(=S)NCCCN2CCOCC2)cc1C	-95%	-45%	13	-11%	0%
COc1ccc(S(=O)(=O)N2CCc3ccccc32)cc1C(=O)Nc1ccc(C(N)=O)cc1	.	.	0	6%	23µM*
Cc1cccc(NC(=O)CSc2nnc(CSc3nc(C)cc(C)n3)o2)c1	8%	14%	-16	-7%	-8%
C=Cn1cc[n+](CC(=O)c2ccc(Br)cc2)c1	4%	?	31	-2%	-4%
CN(C)C(CNC(=O)c1ccc(C2SCCS2)cc1)c1ccccc1 (configuration not stated)	2%	4%	-2	-52%	-1%
CCCCCCN1CCN(C2CN(Cc3cn(Cc4ccc(C)cc4)nn3)S(=O)(=O)C2)CC1 (configuration not stated)	.	.	-14	.	.
C=CCn1c(O)c(N=NC(=O)c2cccnc2)c2cc(Br)ccc21	-17%	0%	19	-6%	?
CCCCCc1ccc(OCCOCCn2c[n+](C)c3ccccc32)c(CCCCC)c1	16µM*	?	-94*	?	?
CCCCCCN(C(=O)CCCN1C(=O)NC(c2ccc([N+](=O)[O-])cc2)C(C(=O)OCc2ccccc2)=C1C)C(C)C(=O)NCCCC (configuration not stated)	.	.	-63*	11%	-14%
C#Cc1ccc(NC(=O)C2(C)CCN2C(=O)CC(c2ccccc2)c2ccccc2)cc1 (configuration not stated)	.	.	8	.	.
